Results taken from PubChem BioAssay AID504832 (National Center for Advancing Translational Sciences (NCATS), 2011).
Screen size: about 310,000 compounds; about 18,000 (5.8%) were called active. Not shown: some 22% with an inconclusive outcome. Shown is part of a subset that was picked to be rich in actives. Values without a mark were called inactive. The call rests on the fitted dose curve; in most records, active means well fitted inhibition curve with a large enough effect; inconclusive means small, poorly fitted or top-dose-only effect, or another doubt; inactive means no such curve, though single readings can be large or run the other way.

Assay: Primary qHTS for delayed death inhibitors of the malarial parasite plastid, 48 hour incubation
Settings: P. falciparum luciferase growth in erythrocytes; series mostly up to 28.7 µM; activity change, negative = inhibition: at the top concentration
Method in brief: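 Firefly luciferase activity from engineered P. falciparum reports growth; inhibitors lower the luminescent signal. Cultures contained 2% hematocrit erythrocytes at 0.1% final parasitemia.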
On the % scale 0 is the no-effect control and ±100 the full control effect; potency means the concentration at half of the fitted maximal effect.

SMILES	activity change, negative = inhibition	Potency
COc1ccc(N(C(=O)c2cccnc2)S(=O)(=O)c2ccc3c(c2)n(C)c(=O)n3C)cc1	2.95%	–
Cc1ccc(S(=O)(=O)N(C)CC(=O)NCC(c2ccc(F)cc2)N2CCOCC2)cc1 (configuration not stated)	–	9.28 µM (active)
CCCCCCC(O)(CCN1CCCCC1)c1ccccc1 (configuration not stated)	11.4% [at 0.00184 µM]	–
CCCCc1ccc(NC(=O)CN2C(=O)NC(Cc3ccccc3)C2=O)cc1 (configuration not stated)	-23.3%	–
O=C(OC1CCOC1=O)c1cccc(S(=O)(=O)Nc2ccc(F)cc2)c1 (configuration not stated)	-6.89%	–
CSc1nc(N)c(C#N)c(-c2ccccc2Cl)c1C#N	3.07%	–
COc1cc2c(cc1O)[C@H](Cc1ccc(Oc3cc(C[C@@H]4NCCc5cc(OC)c(O)cc54)ccc3O)cc1)NCC2	–	0.738 µM (active)
CCN(CC)c1ccc2cc(C(N)=O)/c(=N\NC(=O)c3ccncc3)oc2c1	-16%	–
O=C(Cc1ccccc1)NNC(=O)C1CCN(c2ncccn2)CC1	-13.8%	–
CN(C)CCCCCN(C)Cc1cc2ccccc2o1	–	4.65 µM (active)
CN1CCN(C(=O)C(=O)c2cn(CC(=O)N3CCCC3)c3ccccc23)CC1	-0.113%	–
CCOC(=O)C1(CCOC)CCN(Cc2cc3ccccc3s2)CC1	37.1%	–
COC(=O)c1ccc(N2CCOCC2)c(NC(=O)c2ccc3c(c2)OCCO3)c1	-2.73%	–
COc1ccc(OC)c(NC(=O)c2cccc(S(=O)(=O)N3CCN(C(C)=O)CC3)c2)c1	-22.4%	–
Cc1ccc(S(=O)(=O)N2CCCCC2)cc1NC(=O)c1cccnc1	-15.5%	–
CN(C(=O)COC(=O)c1cc(-c2ccco2)nc2ccccc12)C1CCS(=O)(=O)C1 (configuration not stated)	-11.3%	–
Cc1ccc2nc(NC3=NCN(CCc4ccccc4)CN3)nc(C)c2c1	0%	–
COc1ccc2oc(=N)c(C(=O)Nc3ccc(Br)cc3)cc2c1	-3.78%	–
O=C(Nc1cccc(OCC(=O)N2CCOCC2)c1)C1CCCCC1	-3.36%	–
COc1cc(OC)c(C(=O)NC2CCCCCC2)cc1OC	0.054%	–
O=C(c1cc2sccc2n1Cc1ccc(F)cc1)N1CCc2ccccc21	–	14.7 µM (active)
CCCCCOc1ccc(/C=C/C(=O)NCCc2nc3ccccc3[nH]2)cc1OC	–	10.4 µM (active)
CCN(CC)c1ccc2c(Nc3ccccc3)c(C=O)c(=O)oc2c1	-2.73%	–
COC(=O)CN1C(=O)[C@H]2[C@@H](/C=C/c3ccccc3)N3C(=O)CN(Cc4ccccc4)C(=O)[C@@]3(Cc3ccccc3)[C@H]2C1=O	-26.2%	–
COc1ccc(C(=O)N2CCN(c3ncccn3)CC2)cc1S(=O)(=O)N1CCOCC1	22%	–
CCOc1ccc(S(=O)(=O)N2CCN(C(=S)NCC3CCCO3)CC2)cc1 (configuration not stated)	–	5.22 µM (active)
Cc1nnc(SCC(=O)N2CCc3ccccc3C2)s1	16.2%	–
